Source: PubChem BioAssay (National Center for Advancing Translational Sciences (NCATS))
3T3 cytotox = Cytotoxic Profiling in NIH 3T3 Cell Line of Diverse Libraries Using Quantitative High-Throughput Screening; NIH 3T3 viability, CellTiter-Glo ATP luminescence, 48-72 h; Potency, µM (titrated, usually from 96.7 µM), inactives show at the highest dose activity change, negative = cytotoxicity, most hits filed as inhibitors; 94,000 compounds, 4.3% hits; further: on the % scale 0 is the no-effect control and ±100 the full control effect; nearly all actives have a fitted effect of over 55% in size
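Cells were seeded at 400 per well, treated with pin-transferred compound, and kept 48 or 72 hr at 37 °C before CellTiter-Glo addition and luminescence imaging of cellular ATP.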
Luciferase inh = Firefly luciferase inhibition profiling of diverse chemical library using quantitative high-throughput screening. 76,000 compounds, 2.5% hits. AID 1347043, 2019. Luciferin 4-monooxygenase (Photinus pyralis), P08659. purified P. pyralis luciferase, luminescence, biochemical. Potency, µM (highest dose often 115 µM), usual class: inhibitors; further: on the % scale 0 is the no-effect control and ±100 the full control effect; nearly all actives have a fitted effect of over 65% in size
Target sequence (P08659 whole entry, looked up): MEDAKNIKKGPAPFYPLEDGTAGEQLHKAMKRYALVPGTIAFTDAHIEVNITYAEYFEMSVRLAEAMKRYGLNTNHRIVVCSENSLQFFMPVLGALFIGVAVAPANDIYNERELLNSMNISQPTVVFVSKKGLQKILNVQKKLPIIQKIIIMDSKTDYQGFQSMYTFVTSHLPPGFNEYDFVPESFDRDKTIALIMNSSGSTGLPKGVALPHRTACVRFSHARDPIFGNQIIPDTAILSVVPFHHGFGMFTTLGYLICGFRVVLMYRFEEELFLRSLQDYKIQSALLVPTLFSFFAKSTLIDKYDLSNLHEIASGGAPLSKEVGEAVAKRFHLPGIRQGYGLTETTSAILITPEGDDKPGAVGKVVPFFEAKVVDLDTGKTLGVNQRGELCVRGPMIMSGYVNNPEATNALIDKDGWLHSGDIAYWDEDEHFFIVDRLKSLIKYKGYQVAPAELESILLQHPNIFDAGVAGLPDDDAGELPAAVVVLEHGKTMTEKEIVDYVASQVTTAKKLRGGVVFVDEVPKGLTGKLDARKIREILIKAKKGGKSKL
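Purified P. pyralis luciferase (10nM final) in 50mM Tris acetate pH 7.5, 10mM Mg acetate, 0.01% Tween-20, 0.05% BSA with 10uM D-luciferin and 10uM ATP. Compounds titrated qHTS. Luminescence imaged on CCD.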
hNpr1 antagonist = Natriuretic polypeptide receptor (hNpr1) antagonism - Primary qHTS. Atrial natriuretic peptide receptor 1 (Homo sapiens), P16066. HEK293 hNpr1 GloSensor cGMP, ANP-stimulated luminescence. Potency, µM (doses to about 46.3 µM), inactives show at the top dose activity change, negative = inhibition, actives largely listed as inhibitors. 76,000 compounds, 1.6% hits; calls by dose curve; further: on the % scale 0 is the no-effect control and ±100 the full control effect; nearly all actives have a fitted effect of over 60% in size
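HEK293 cells stably expressing human Npr1 and cGMP GloSensor pGS-40F, loaded 2 h with 2% GloSensor reagent, given compound 30 min at room temperature. Luminescence read before and 20 min after 0.1 nM hNppA.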
HEK cytotox = Cytotoxic Profiling in HEK 293 Cell Line of Diverse Libraries Using Quantitative High-Throughput Screening; AID 1345083, 2018; 94,000 compounds, 6.6% hits; HEK 293 viability, ATP luminescence (CellTiter-Glo), 48-72 h; Potency, µM (doses to about 115 µM), without a hit: top-dose activity change, negative = cytotoxicity, actives largely listed as inhibitors; further: on the % scale 0 is the no-effect control and ±100 the full control effect; nearly all actives have a fitted effect of over 60% in size
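Cells seeded first (HEK 293, 250 cells/well), then compound added by pintool. Incubation ran 48 or 72 hr at 37 degree Celsius. CellTiter-Glo was added and luminescence imaged after 10 min at room temperature.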
NPR1 antag cnf = Natriuretic polypeptide receptor (hNpr1) antagonism - Confirmation; shares compounds with hNpr1 antagonist; HEK293 hNpr1 cGMP GloSensor luminescence, ANP-stimulated; Potency, µM (highest dose often 57.6 µM), for the others: top-dose activity change, negative = inhibition, most hits filed as inhibitors; 1,400 compounds, 76% hits; AID 1347044, 2019; calls by dose curve; further: nearly all actives have a fitted effect of over 70% in size
Npr2 selectivity = Natriuretic polypeptide receptor (hNpr2) antagonism - Subtype selectivity assay | shares compounds with hNpr1 antagonist | HEK293 hNpr2 GloSensor cGMP luminescence, CNP-stimulated | Potency, µM (doses to about 57.6 µM), without a hit: at the top dose activity change, negative = inhibition, usual class: inhibitors | 1,400 compounds, 67% hits | AID 1347046, 2019; calls by dose curve; further: nearly all actives have a fitted effect of over 70% in size
FLuc inh counter = Natriuretic polypeptide receptor (hNpr1) antagonism - Confirmation firefly luciferase (FLuc) inhibition counterscreen | Potency, µM (highest dose often 57.6 µM), without a hit: at the highest dose activity change, negative = inhibition, usual class: inhibitors | shares compounds with hNpr1 antagonist | purified FLuc enzyme, luminescence, Km substrate | 1,400 compounds, 0.7% hits; further: 0% is about no effect
GloSensor ctrl = Natriuretic polypeptide receptor (hNpr1) antagonism - Counterscreen GloSensor control cell line. Potency, µM (series often up to 57.6 µM), for inactives: at the highest dose activity change, negative = inhibition, actives largely listed as inhibitors. shares compounds with hNpr1 antagonist. 1,400 compounds, 69% hits. AID 1347051, 2019. HEK293 GloSensor cGMP, SNP-stimulated, luminescence; calls by dose curve; further: on the % scale 0 is the no-effect control and ±100 the full control effect; nearly all actives have a fitted effect of over 70% in size
* hit, by the source's call; i = inactive; ? = inconclusive; . = no result given; [ ] = remark or other dose. Shown are actives, neighbours in structure and some others; about 11% of the full set was active somewhere. Unless noted, the call rests on the fitted dose curve; in most records, active means well fitted curve in the direction sought with a large enough effect; inconclusive means small, poorly fitted or top-dose-only effect, or another doubt; inactive means no such curve, though single readings can be large; an effect the other way counts as inactive or inconclusive. Potency means the concentration at half of the fitted maximal effect.

SMILES	3T3 cytotox	Luciferase inh	hNpr1 antagonist	HEK cytotox	NPR1 antag cnf	Npr2 selectivity	FLuc inh counter	GloSensor ctrl
Cc1nnc2ccc(N3CCCN(C(=O)Nc4ccc(Cl)cc4)CC3)nn12	-24.2%	.	.	-8.4%	.	.	.	.
CC(C)c1ccc(CNC(=O)c2ccc(CN3C(=O)NC4(CCOCC4)C3=O)cc2)cc1	?	i	7.08µM*	?	19.3µM*	19.3µM*	-2.4%	15.3µM*
O=C(Nc1cccc2ccccc12)O[C@@H]1CO[C@H]2[C@@H]1OC[C@@H]2NC(=O)c1cccs1	-39.7%[174 µM]	i	22.4µM*	?	35.3µM*	?	-1.7%[86.2 µM]	31.4µM*
CC(C)(C)CN1Cc2cc3c(cc2N(CC(O)COC(C)(C)C)CCC1=O)OCO3 (stereo not drawn)	?	.	.	-16.7%	.	.	.	.
CCc1ccc(C(=O)N2CCC(Cc3nc(-c4ccc(OC)cc4)no3)CC2)cc1	?	i	3.55µM*	?	6.11µM*	9.68µM*	-1.1%	6.85µM*
CN(Cc1cnc2ccccc2c1)C(=O)c1ccc(CCC(C)(C)O)cc1	?	i	2.51µM*	39.8µM*	5.44µM*	6.85µM*	3.1%	3.85µM*
c1ccc(-n2cc(CN3CCC(Oc4ccncc4)CC3)nn2)cc1	?	i	?	?	?	?	1.4%	?
CN(CC1CCOCC1)S(=O)(=O)c1cccc(Cl)c1	-9.1%	i	-0.6%	-7.2%	.	.	.	.
CCc1ccc(CN2CCC(CO)(CN3CCCC3)CC2)cc1	?	i	1.6%	?	.	.	.	.
O=C1N(C2CCCCC2)C[C@H]2CN(S(=O)(=O)c3ccccc3)CCN12	?	i	3.6%[70.6 µM]	?	.	.	.	.
Cc1cc(=O)n(CC(=O)Nc2ccc(F)c(Cl)c2)c(N(C)Cc2ccccc2)n1	i	i	11.2µM*	-2.1%	24.3µM*	?	-1.3%	21.7µM*
COc1ccc(CCC(=O)N2CCC(Cc3nc(-c4ccccc4)no3)CC2)cc1	?	i	10µM*	35.5µM*	12.2µM*	15.3µM*	2.2%	12.2µM*
CCOC(=O)N1CCC(=O)N(C)C[C@H]2COc3ccc(C)cc3[C@H]21	?	.	.	-20.3%	.	.	.	.
COc1ccc(CC(=O)Nc2ccc3ncnc(N4CCCCC4)c3c2)c(Cl)c1	?	i	-18.3%	?	.	.	.	.
O=C(Nc1ccccc1)c1cc2n(n1)CC(c1ccc(Br)cc1)OC2 (stereo not drawn)	?	i	17.8µM*	?	27.3µM*	?	-14.1%	?
CC(=O)N1CCCN(c2ncnc3c2CN(C2CCCC2)C(=O)CN3C)CC1	i	.	.	2.1%	.	.	.	.
Cc1ccc(F)c(CN2CCC3(CCNCC3)C2)c1Cl	?	i	?	?	.	.	.	.
C(=C\c1ccccc1)/CN1CCN(Cc2nc(COc3ccccc3)no2)CC1	?	i	-24.7%	?	?	-21.9%	2.0%	?
O=C(CCc1nc2ccccc2[nH]1)N1C[C@@H](CO)[C@H](c2ccccn2)C1	-8.9%	i	-2.3%	-6.5%	.	.	.	.
COc1ccccc1CC(=O)NC1CCN(c2cnn(CC3CC3)c(=O)c2)CC1	-4.3%	i	-1.5%	3.8%	.	.	.	.
O=C(c1cc(F)ccc1F)N1CCCC(n2cc(-c3nc(-c4ccccc4)no3)nn2)C1 (stereo not drawn)	?	?	11.2µM*	39.8µM*	19.3µM*	19.3µM*	?	17.2µM*
COC(=O)[C@@H]1Cc2ncn(Cc3ccc(Cl)cc3)c2CN1C(=O)c1ccc(C#N)cc1	?	i	3.9%[70.6 µM]	-9.3%[172 µM]	.	.	.	.
Cc1ccc(C(=O)N2CCN(c3cc(-c4ccccc4)[nH]n3)CC2)c(C)c1	44.7µM*	i	11.2µM*	?	24.3µM*	24.3µM*	1.6%	21.7µM*
COc1cccc(C(=O)N2CCC3(C2)NC(=O)N(Cc2ccc(Cl)cc2)C3=O)c1 (stereo not drawn)	?	i	?	?	?	?	1.0%	-29.0%
O=C(Nc1ccc(F)c(F)c1)c1cc2n(n1)CC(c1ccc(Br)cc1)OC2 (stereo not drawn)	?	i	?	?	24.3µM*	?	0.4%	?
SMILES	3T3 cytotox	Luciferase inh	hNpr1 antagonist	HEK cytotox	NPR1 antag cnf	Npr2 selectivity	FLuc inh counter	GloSensor ctrl
CCOc1cccc(CNC(=O)C23CCCC=C2N(CCOC)C(=O)CC3)c1 (stereo not drawn)	-11.9%	i	-11.9%	-24.0%	.	.	.	.
CCNC(=O)N1CC(C(=O)NCc2cccc(C)c2)CC(c2ccc(F)c(C)c2)C1 (stereo not drawn)	?	i	22.4µM*	?	?	?	0.4%	?
COc1ccccc1OCCNC(=O)C1CCN(c2cc(C(F)(F)F)nc(C)n2)CC1	?	i	?	?	-21.5%	-7.0%	-3.0%	0.0%
CNC(=O)CCn1ncc2cc(OCc3ccccc3-c3cccc(O)c3)ccc21	?	?	11.2µM*	79.4µM*	19.8µM*	17.7µM*	?	12.5µM*
Cc1ccc(CNC(=O)CC2CCCN(c3cnn(C)c(=O)c3)C2)cc1 (stereo not drawn)	-13.0%	i	6.1%	-14.8%	.	.	.	.
COc1cccc(-c2noc(CC3CCN(C(=O)CCc4ccccc4)CC3)n2)c1	?	i	12.6µM*	?	27.3µM*	24.3µM*	-7.0%	24.3µM*
Cc1nc2c(c(-c3ccc(O)cc3)n1)CN(Cc1ccc(OC(F)(F)F)cc1)CC2	?	i	-22.2%	?	.	.	.	.
CC(C)c1ccc(NC(=O)C2CCN(c3cc(C(F)(F)F)ncn3)CC2)cc1	?	i	7.08µM*	?	7.69µM*	8.62µM*	4.5%	4.85µM*
